Laboratory results from PubChem BioAssay (NCI).
About 79,000 compounds went through this panel and 15% of them were active in at least one assay; those are over-represented in the sample as a whole. Rule as the data show it: active = growth inhibition above about 70%; inactive = the rest.

What was measured:
[1] = NCI Yeast Anticancer Drug Screen. Data for the rad50 strain (AID 155);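 also: 0% = growth of vehicle-only cultures of the same strain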; settings: S. cerevisiae rad50 strain growth inhibition; at 50.0 µM; hits give high values
Procedure, shortened: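 Relative growth inhibition (compound vs vehicle) was measured in yeast with a defined repair-gene alteration.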

[2] = NCI Yeast Anticancer Drug Screen. Data for the mec2-1 strain (AID 157); settings: S. cerevisiae mec2-1 strain, at 50.0 µM, hits give high values
Procedure, shortened: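 Strain: mec2-1 (DNA repair/cell cycle alteration). Compound exposure, then growth measured; inhibition expressed relative to vehicle.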

[3] = NCI Yeast Anticancer Drug Screen. Data for the sgs1 mgt1 strain (AID 161);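 also: 0% = growth of cultures given vehicle only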; settings: S. cerevisiae sgs1 mgt1 strain, at 50.0 µM, hits give high values
Procedure, shortened: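 Mutant yeast exposed to compound; growth scored against vehicle-only wells.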

[4] = NCI Yeast Anticancer Drug Screen. Data for the cln2 rad14 strain (AID 165);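 also: 0% = growth equal to vehicle treated cultures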; settings: S. cerevisiae cln2 rad14 strain, at 50.0 µM, hits give high values
Procedure, shortened: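 Compounds are applied to the cln2 rad14 yeast strain, and growth is then compared with that of vehicle-treated cultures to give inhibition.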

[5] = NCI Yeast Anticancer Drug Screen. Data for the bub3 strain (AID 167); settings: S. cerevisiae bub3 mutant strain, at 50.0 µM, hits give high values
Procedure, shortened: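 Screening used yeast with an engineered genetic alteration affecting cell cycle control. Compound-exposed cultures were compared with vehicle cultures, and reduced growth was taken as inhibition.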

[6] = NCI Yeast Anticancer Drug Screen. Data for the mlh1 rad18 strain (AID 175); settings: S. cerevisiae mlh1 rad18 strain growth inhibition; at 50.0 µM; hits give high values
Procedure, shortened: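 Read-out is yeast growth inhibition, calculated against vehicle-only controls. The compound was applied to a strain engineered with DNA damage repair alterations.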

Measured: growth inhibition

CC(=O)Nc1cc(Cl)c(Oc2ccccc2)cc1[N+](=O)[O-]
inactive: [1] 19.2% | [2] 27.9% | [3] 27.7% | [4] 33% | [5] 52% | [6] 14.6%

C=C(CCCC(C)OC(=O)NC(C)c1cccc2ccccc12)[Si](C)(C)C (configuration not stated)
inactive: [1] -41.7% | [2] -20.1% | [3] -19.6% | [4] -6.6% | [5] 8.3% | [6] -26.4%

CC(=O)CC(C)=NCCCCN=C(C)CC(C)=O
inactive: [1] -12.6% | [2] -29.1% | [3] 5.55% | [4] 5.35% | [5] -25.2% | [6] -17.3%

O=C(O)C1CCCN1Cc1ccc2c(c1)OCO2 (configuration not stated)
inactive: [1] -5.1% | [2] -19.6% | [3] -34% | [4] -3.5% | [5] -40.8% | [6] -36.8%

FC(F)(F)c1cccc(N=Cc2ccc(C=Nc3cccc(C(F)(F)F)c3)cc2)c1
inactive: [1] 10.4% | [2] -9.2% | [3] 13.3% | [4] 7.6% | [5] -9% | [6] 1.35%

Clc1ccc(CNc2nc3ccccc3nc2-c2cccs2)c(Cl)c1
inactive: [1] -0.3% | [2] 16.8% | [3] 11.3% | [4] 5.25% | [5] 12.3% | [6] 18.7%

O=c1c(SCc2ccccc2)c(N2CCOCC2)cnn1-c1ccccc1
inactive: [1] 28.4% | [2] -1.85% | [3] 22.8% | [4] 30.1% | [5] 22.1% | [6] 7.75%

CN(C)CCCCC(C#N)(c1ccccc1)c1ccccc1
inactive: [1] 16.3% | [2] 18.8% | [3] 16.6% | [4] 12.7% | [5] 26.5% | [6] 38.5%

O=C1Nc2cccc3cc(NCC(O)CCCl)cc1c23 (configuration not stated)
inactive: [1] 17.4% | [2] 3.1% | [3] 18.2% | [4] -5.8% | [5] 14.6% | [6] 20.6%

C=CCC1CCC/C1=N\O (configuration not stated)
inactive: [1] -13.4% | [2] 10.4% | [3] 17.3% | [4] -12.2% | [5] -3.15% | [6] 3.9%

O=C(O)CSc1nc2cc(Cl)c(Cl)cc2[nH]1
inactive: [1] -9.75% | [2] -6.75% | [3] 1.35% | [4] -10.4% | [5] 13.1% | [6] -7.55%

CN=C(N)SCCCCCCSC(N)=NC
inactive: [1] -1.5% | [2] 0% | [3] 16.6% | [4] 26.1% | [5] -3.6% | [6] 4.15%

Cc1ccc(C(=O)Nc2ccc([N+](=O)[O-])cc2)cc1
inactive: [1] 4.2% | [2] -6.75% | [3] -0.35% | [4] -2.75% | [5] -5.35% | [6] -2.95%

COc1ccccc1C/C(=N/O)c1ccccc1OC
inactive: [1] 3.65% | [2] -2.8% | [3] 14.1% | [4] 15.6% | [5] -3.8% | [6] 4.35%

C=CCCCCCCCCCCCCCCCCC
inactive: [1] -25.9% | [2] -24.1% | [3] -13.3% | [4] 10.4% | [5] -16.1% | [6] -28%

Cc1ccc(N=CC=C2C=CN(O)C=C2)nc1
inactive: [1] -8% | [2] -10.9% | [3] -0.85% | [4] -19.2% | [5] -19.1% | [6] -10.5%

CCCCCCCCCCCCCCCc1cc(OC)ccc1S(=O)(=O)O
inactive: [1] 22.6% | [2] 5.8% | [3] 15.9% | [4] 30.9% | [5] 3.1% | [6] 15.6%

CCCCCCCCCCCC(=O)OCC
inactive: [1] 26.8% | [2] 22.4% | [3] 8.45% | [4] 25.2% | [5] 9.15% | [6] 8.7%

N#CC(=C1CCCCC1)c1ccccc1
inactive: [1] -14.1% | [2] -21.2% | [3] -21.6% | [4] -5.75% | [5] -15.9% | [6] -27.1%

CCN(C)C(=O)NC(C)=O
inactive: [1] 2.65% | [2] 11.1% | [3] -17.9% | [4] -14% | [5] 2.5% | [6] 15%

CC1=Nc2ccccc2NC2(C1)C(C1COC(C)(C)O1)OC1OC(C)(C)OC12 (configuration not stated)
inactive: [1] 9.95% | [2] 13.8% | [3] 20.3% | [4] 21.5% | [5] 2.1% | [6] 17.9%

Cc1cccc(NC(=O)Oc2ccc(Cl)cc2C(=O)c2ccccc2)c1
inactive: [1] 30.4% | [2] 10.7% | [3] 35.4% | [4] 29.9% | [5] 34.4% | [6] 26.2%

N#C/C(=C\c1ccco1)C(=O)Nc1ccc(Br)cc1
inactive: [1] 27.9% | [2] -3.75% | [3] 1.65% | [4] -35.8% | [5] 9.1% | [6] 23.8%

FC(F)(F)C[P+](c1ccccc1)(c1ccccc1)c1ccccc1
inactive: [1] 40.9% | [2] 13.1% | [3] 15.3% | [4] 16.9% | [5] 11.5% | [6] 26%

CCOC(=O)c1c2ccc(/C=C/c3ccccn3)ccc-2c(C(=O)OCC)c1N
inactive: [1] 15.2% | [2] -4.75% | [3] -1% | [4] 13% | [5] 0.9% | [6] -3.1%

Nc1ncc2[nH]c(I)nc2n1
inactive: [1] 16.9% | [2] 19.9% | [3] 0.65% | [4] 0.7% | [5] 40.2% | [6] 26.4%

CC(=O)Nc1ccc2ccc3ccccc3c2c1
inactive: [1] 37% | [2] 9.25% | [3] 15.8% | [4] -19.1% | [5] -4.35% | [6] 23.7%

CCOC(=O)C(C#N)C1(O)C(=O)Nc2ccccc21 (configuration not stated)
inactive: [1] -4.65% | [2] -5% | [3] -6.7% | [4] 3.8% | [5] 0.55% | [6] 10.2%

CC(C)(C)OC(=O)N1CCCC1C(=O)NC(c1ccccc1)c1ccccc1 (configuration not stated)
inactive: [1] -35.1% | [2] -56.5% | [3] -37.5% | [4] -18.9% | [5] -13.4% | [6] -40.1%

CC1(C)OP2(O)(OC(C)(C)c3ccccc32)c2ccccc21
inactive: [1] 31.1% | [2] 5.6% | [3] 12.3% | [4] 1.8% | [5] 6.85% | [6] 24.1%

O=C(C(=O)c1cccc(Cl)c1)c1ccccc1
inactive: [1] 21.4% | [2] 24.6% | [3] 5% | [4] 2.85% | [5] -15.2% | [6] -5.45%

C=CC1=C(C)C2=NC1=CC1=NC(=CC3=C(C)C4=C(O)C(C(=O)OC)C(=C5NC(=C2)C(C)C5CCC(=O)OC)C4=N3)C(CC)=C1C (configuration not stated)
inactive: [1] 10.1% | [2] 11.3% | [3] -48.8% | [4] 7.95% | [5] 4.95% | [6] -12.5%

O=C(COc1ccc(Cl)cc1)Nc1nccs1
inactive: [1] 4.95% | [2] 32% | [3] 26.6% | [4] 5.7% | [5] 20.4% | [6] 21.4%

COc1cccc(-c2ccccc2)c1
inactive: [1] 7.35% | [2] 10.9% | [3] -11.3% | [4] 3.2% | [5] 14.6% | [6] -16.6%

NNC(=O)CC(N)C(=O)O (configuration not stated)
inactive: [1] 9% | [2] 4.4% | [3] -4.2% | [4] -20.7% | [5] 1.15% | [6] 2%

N#C/C(=N/Nc1ccccc1)c1ccccc1
inactive: [1] 6.5% | [2] 9.1% | [3] -12.1% | [4] -11.2% | [5] 1.85% | [6] -7.95%

CCNCCN(CC)CC
inactive: [1] -12.7% | [2] -5.75% | [3] -21.1% | [4] 6.1% | [5] 0% | [6] -17.4%

O=C1c2c(O)cccc2C(C(=O)CCCC(=O)C2c3cccc(O)c3C(=O)c3c(O)cccc32)c2cccc(O)c21
inactive: [1] -1.55% | [2] 13.2% | [3] 3.25% | [4] 19.9% | [5] -15.8% | [6] -0.85%

O/N=C\c1cc2ccccc2c[n+]1Cc1ccc2ccccc2c1Br
inactive: [1] 9.25% | [2] 32.1% | [3] 44.6% | [4] 48% | [5] 2.9% | [6] 38.8%

O=C(OCC(OC(=O)c1ccccc1)C(OC(=O)c1ccccc1)C(O)C(O)CO)c1ccccc1 (configuration not stated) (tested in a mixture with another compound)
inactive: [1] -6.8% | [2] -4.1% | [3] 9.55% | [4] -17.9% | [5] -12.2% | [6] 28.6%

C=C(CCC(Cl)C(O)CO)[Si](C)(C)C (configuration not stated)
inactive: [1] 37.5% | [2] -19.2% | [3] 52% | [4] 45.3% | [5] 49.2% | [6] 48.6%

CC(O)CCNC(=O)c1ccccc1 (configuration not stated)
inactive: [1] -10.4% | [2] -16.2% | [3] -11.3% | [4] -25.8% | [5] -13.3% | [6] -5%
